SW480 rerep: DNA re-replication induction in SW480 cells. SW480 DNA re-replication, Hoechst DNA content imaging, 48 h. Potency, µM (titrated, usually from 46.1 µM), for inactives: at the top dose re-replication activation, usual class: activators. 1.8% of 340,000 active. AID 624297; also: % of control where 0% means no effect; nearly all actives have a fitted effect of over 55% in size
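Image-based DNA-content assay: after two days of treatment, nuclei were labelled with the DNA dye Hoechst and imaged, and hits were compounds raising the count of nuclei showing high fluorescence intensity.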
MCF10A rerep: inducers of DNA re-replication in MCF 10A breast cells | Potency, µM (highest dose often 46.1 µM), inactives show top-dose activity, positive = re-replication, actives largely listed as activators | 2.9% of 350,000 active | MCF 10A DNA re-replication, Hoechst nuclear intensity, 48 h; also: % of control where 0% means no effect; nearly all actives have a fitted effect of over 50% in size
KB-3-1 tox: KB-3-1 parental cell cytotoxicity | KB-3-1 viability, CellTiter-Glo ATP luminescence, 72 h | Potency, µM (highest dose often 46.1 µM), most hits filed as cytotoxic | 1.4% of 400,000 active | AID 1347075; also: % is scaled to controls: 0 for no effect and ±100 for the full control effect; nearly all actives have a fitted effect of over 60% in size
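72 h, 37 °C compound treatment of KB-3-1 parental cells; CellTiter-Glo added, 10 min, luminescence read. Data corrected against DMSO-only plates and normalized before curve fitting.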
KB-V1 cytotox: KB-V1 MDR subline cytotoxicity; KB-V1 MDR cells viability, CellTiter-Glo, 72 h; Potency, µM (highest dose often 46.1 µM), usual class: cytotoxic; 3.4% of 400,000 active; AID 1347076; also: % is scaled to controls: 0 for no effect and ±100 for the full control effect; nearly all actives have a fitted effect of over 60% in size
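Readout: CellTiter-Glo luminescence, 10 min after addition. Cells: KB-V1 MDR subline, 72 h at 37 degrees C with compound. Analysis: corrected, normalized data fitted to concentration-effect curves.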
ELG1 DNA repair: inhibitors of ELG1-dependent DNA repair in HEK293T cells; AID 504467; Potency, µM (doses to about 46.1 µM), without a hit: at the highest dose activity change, negative = inhibition, usual class: inhibitors; HEK293T ELG1-luciferase reporter, luminescence, 16 h; DNA damage induced by 5-fluorouridine; 2.3% of 330,000 active; also: % is scaled to controls: 0 for no effect and ±100 for the full control effect; nearly all actives have a fitted effect of over 55% in size
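DMSO vehicle served as the neutral condition. Each well held 2,000 cells given 5-fluorouridine plus compound; after 16 hr at 37 °C/5% CO2, ONE-Glo was added and luciferase measured 30 min later.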
Active calls of the source: *; [ ] = remark or other dose. In the library only some 8.1% were active in any assay of this set; here they are far more common. Calls follow the shape of the dose curve; as a rule, active = well fitted curve in the direction sought with a large enough effect; inconclusive = small, poorly fitted or top-dose-only effect, or another doubt; inactive = no such curve, though single readings can be large; an effect the other way counts as inactive or inconclusive. Potency is read from the fitted curve at half-maximal effect.

For Cc1cccc(N2CCN(C(=O)Cn3cccc3C(=O)c3ccccc3)CC2)c1C the results were SW480 rerep inconclusive, MCF10A rerep inconclusive, KB-3-1 tox inconclusive, KB-V1 cytotox 16.4µM* and ELG1 DNA repair -25.5%.
For Cc1ccc(CCNC(=O)c2ccc(CS(=O)(=O)Cc3ccc(F)cc3)o2)cc1 the results were SW480 rerep -0.8%, MCF10A rerep 0.3%, KB-3-1 tox inactive, KB-V1 cytotox inactive and ELG1 DNA repair 17.0%.
`N#Cc1cc2c(=O)n3ccccc3nc2n(CCCN2CCOCC2)c1=O` gave SW480 rerep inconclusive, MCF10A rerep 23.1µM*, KB-3-1 tox inactive, KB-V1 cytotox inactive and ELG1 DNA repair -1.4%.
Screening CC1CCCCN1C(=O)COC(=O)/C=C/c1ccc2ccccc2n1 (stereo not given) returned SW480 rerep inconclusive, MCF10A rerep inconclusive, KB-3-1 tox inactive, KB-V1 cytotox inactive and ELG1 DNA repair -3.0%.
Cc1nn(Cc2ccccc2Cl)c(Cl)c1/C=C/C(=O)OCC(=O)NC(N)=O was read as SW480 rerep 3.9%, MCF10A rerep 4.2%, KB-3-1 tox inactive, KB-V1 cytotox inactive and ELG1 DNA repair -19.5%.
For COc1ccc(C2NCCc3c2[nH]c2ccccc32)cc1COc1ccc(F)cc1 (stereo not given) the results were SW480 rerep inconclusive, MCF10A rerep 18.4µM*, KB-3-1 tox inconclusive, KB-V1 cytotox inconclusive and ELG1 DNA repair inconclusive.
`Cc1c(C(=O)O)nn(-c2ccccc2)c(=O)c1C#N` gave SW480 rerep -6.5%, MCF10A rerep 7.5%, KB-3-1 tox inactive, KB-V1 cytotox inactive and ELG1 DNA repair 15.4%.
Screening CCOC(=O)c1cnc(-c2ccccc2O)nc1Cl returned SW480 rerep 1.9%, MCF10A rerep -9.2%, KB-3-1 tox inactive, KB-V1 cytotox inactive and ELG1 DNA repair inconclusive.
Screening Cc1cc(N2CCN(C(=O)c3ccco3)CC2)n2nc(-c3cccc(F)c3)cc2n1 returned SW480 rerep inconclusive, MCF10A rerep 23.1µM*, KB-3-1 tox inactive, KB-V1 cytotox inactive and ELG1 DNA repair 16.4µM*.
Screening COc1ccccc1CCn1cnc2c3cc(C)ccc3n(C)c2c1=O returned SW480 rerep 15.9%, MCF10A rerep 9.8%, KB-3-1 tox inactive, KB-V1 cytotox inconclusive and ELG1 DNA repair inconclusive.
Screening COc1ccc(C(=O)C2CCCN(Cc3cccn3-c3ccc(Cl)cn3)C2)c(OC)c1 (stereo not given) returned SW480 rerep 17.2%, MCF10A rerep 19.3%, KB-3-1 tox inconclusive, KB-V1 cytotox 11.6µM* and ELG1 DNA repair -24.7%.
O=S(=O)(c1ccccc1)c1cnn(-c2ccccc2)c1-c1ccc(Cl)cc1 was read as SW480 rerep 11.1%, MCF10A rerep 6.7%, KB-3-1 tox inconclusive, KB-V1 cytotox 14.6µM* and ELG1 DNA repair inconclusive.
Screening COc1ccc(C(CCNC(C)c2ccccc2)C(C)C)cc1 (stereo not given) returned SW480 rerep -20.4%, MCF10A rerep -6.2%, KB-3-1 tox inactive, KB-V1 cytotox inconclusive and ELG1 DNA repair -8.7%.
Screening Cc1cccc(-c2nnc(SCc3ccc(C#N)cc3)n2Cc2ccco2)c1 returned SW480 rerep -0.4%, MCF10A rerep inconclusive, KB-3-1 tox inactive, KB-V1 cytotox inconclusive and ELG1 DNA repair -14.3%.
`COc1ccc(C(=O)C2CCCN(Cc3c(F)ccc(F)c3F)C2)c(OC)c1` (stereo not given) gave SW480 rerep -9.5%, MCF10A rerep 3.2%, KB-3-1 tox inactive, KB-V1 cytotox inconclusive and ELG1 DNA repair -8.6%.
CCc1noc(C)c1C(=O)NNC(=O)c1nn(C)c(=O)c2ccccc12 was read as SW480 rerep -7.8%, MCF10A rerep 2.2%, KB-3-1 tox inactive, KB-V1 cytotox inactive and ELG1 DNA repair 9.2%.
Cc1ccc(C(=O)Nc2ncc(Cc3ccc(SC(F)F)cc3)s2)cc1 was read as SW480 rerep 0.731µM*, MCF10A rerep inconclusive, KB-3-1 tox inconclusive, KB-V1 cytotox 1.03µM* and ELG1 DNA repair inconclusive.
For CC(C)OC(=O)Nc1ccc2nc(-c3cscn3)[nH]c2c1 the results were SW480 rerep 5.31µM* and MCF10A rerep 9.44µM*.
Screening O=C1C(Cl)=C(Nc2ccccc2)C(=O)c2ccccc21 returned SW480 rerep inconclusive, MCF10A rerep 4.11µM*, KB-3-1 tox inconclusive, KB-V1 cytotox inconclusive and ELG1 DNA repair inconclusive.
Screening CCOc1ccc(/C=N/NC(=O)c2cc3c(OC)cccc3[nH]2)cc1 returned SW480 rerep inconclusive, MCF10A rerep inconclusive, KB-3-1 tox inactive, KB-V1 cytotox inactive and ELG1 DNA repair -7.2%.
O=S(=O)(c1ccc(Br)cc1F)N1CCC(O)CC1 was read as SW480 rerep -50.4%, MCF10A rerep 14.0%, KB-3-1 tox inactive and KB-V1 cytotox inactive.
Screening Cc1cccc(-c2nc(CS(=O)CC(=O)NCc3ccco3)c(C)o2)c1 (stereo not given) returned SW480 rerep -21.0%, MCF10A rerep 0.8%, KB-3-1 tox inactive, KB-V1 cytotox inactive and ELG1 DNA repair 0.3%.
`Cc1ccc(NC(=O)C2CCCN(c3ncnc4c3nc3n4CCCCC3)C2)cc1Cl` (stereo not given) gave SW480 rerep inconclusive, MCF10A rerep 8.4%, KB-3-1 tox inconclusive, KB-V1 cytotox inconclusive and ELG1 DNA repair -28.2%.
Cc1cccc(OC(C)C(=O)Nc2nccs2)c1 (stereo not given) was read as SW480 rerep inconclusive, MCF10A rerep -3.3%, KB-3-1 tox inactive, KB-V1 cytotox inactive and ELG1 DNA repair 4.0%.
Screening CC(C)C[C@H]1CN([C@@H](CC(C)C)CN2CCCC2CN2C(=S)NC[C@@H]2Cc2ccc(O)cc2)C(=S)N1CC1CCCCC1 (stereo not given in full) returned SW480 rerep 3.9%, MCF10A rerep inconclusive, KB-3-1 tox inconclusive and KB-V1 cytotox 20.6µM*.
For Cc1cc(C)c(C)c(S(=O)(=O)N2CCN(CC(=O)c3c(N)n(Cc4ccccc4)c(=O)n(C)c3=O)CC2)c1C the results were SW480 rerep inconclusive, MCF10A rerep 13µM*, KB-3-1 tox inconclusive, KB-V1 cytotox 14.6µM* and ELG1 DNA repair inconclusive.
For O=C(/C=C\N1CCOCC1)c1ccc(Br)cc1 the results were SW480 rerep 1.9%, MCF10A rerep 5.8µM*, KB-3-1 tox inactive, KB-V1 cytotox inactive and ELG1 DNA repair inconclusive.
Screening CCc1cc(C(=O)O)c(NC(=O)C(c2ccccc2)c2ccccc2)s1 returned SW480 rerep -1.1%, MCF10A rerep 13.7%, KB-3-1 tox inactive, KB-V1 cytotox inactive and ELG1 DNA repair -4.7%.
`COc1cccc(-c2cc3nc(-c4ccccc4)cc(N4CCCC(O)C4)n3n2)c1` (stereo not given) gave SW480 rerep 14.6µM*, MCF10A rerep 18.4µM*, KB-3-1 tox inactive, KB-V1 cytotox inactive and ELG1 DNA repair 16.4µM*.
`N#C/C(=C/c1ccco1)C(N)=S` gave SW480 rerep 5.6%, MCF10A rerep 0.0%, KB-3-1 tox inactive, KB-V1 cytotox inactive and ELG1 DNA repair inconclusive.
